Laboratory results: PubChem BioAssay AID602357 (National Center for Advancing Translational Sciences (NCATS), 2012)
Records with an inconclusive call do not appear. Calls of active or inactive are those of the source. Calls follow the shape of the dose curve; as a rule, active = well fitted inhibition curve with a large enough effect; inconclusive = small, poorly fitted or top-dose-only effect; inactive = no such curve, though single readings can be large or run the other way.

Biological target: Luciferin 4-monooxygenase (Photinus pyralis) (UniProt P08659)
Assay: FLuc inhibitory activity for the follow-up compounds in a biochemical assay with Km concentrations of substrate
Conditions: purified FLuc, Km substrates, luminescence; series mostly up to 57.5 µM
Source text: NCGC Assay Overview: Firefly (Photinus pyralis) luciferase is one of the most commonly used transcriptional reporters. It is considered one of the more dynamically responsive reporters - that is, responsive to changes in reporter transcription - as it requires no post-translational modifications and is enzymatically active directly after protein synthesis (Wood, 1998). With no endogenous expression in mammalian cells and without the requirement of external excitation, it offers very little background signal, thus generally providing excellent signal to background for most assays. Previous profiling work to determine the prevalence of compounds that affect FLuc enzymatic activity (PubChem AID 411) identified that ~3% of the MLSMR library (then at ~72K) inhibited FLuc. […] Of the compounds identified in this profile that inhibited FLuc, 151 compounds were selected for further analysis, in an effort to better understand their mode of inhibiting FLuc. The assay described here confirms the FLuc inhibitory activity of the 151 compounds.
NCGC Assay Protocol Summary: Reagents: 50mM Tris acetate, pH 7.5; 10mM Mg acetate; 10uM D-luciferin (Sigma #L9504); 10uM ATP; 0.01% Tween-20; 0.05% BSA; 10nM P. pyralis luciferase (Sigma #L9506) Control compounds used were two known firefly luciferase inhibitors (3-(5-(3-chlorophenyl)-1,2,4-oxadiazol-3-yl)benzoic acid and 5-(2-fluorophenyl)-3-phenyl-1,2,4-oxadiazole), and DMSO. Three microliters containing firefly luciferase substrates in buffer (final concentrations: 50mM Tris acetate, pH 7.5, 10mM Mg acetate, 0.01% Tween-20, 0.05% BSA, 10uM D-luciferin, and 10uM ATP) are dispensed into each well of a Greiner white, solid-bottom 1536-well format plate using a flying reagent dispenser (FRD). These assay plates were then treated with 23nL of compound or DMSO using a Kalypsys pin tool, which allows for delivery of a 12-point intraplate titration of each compound to the assay plate (quantitative HTS), with a final compound concentrations ranging from approximately ~60uM to 0.3nM. One microliter of firefly luciferase in 500mM Tris-acetate buffer was then delivered by FRD to each well for a final enzyme concentration of 10nM. Luciferase activity was then measured using a ViewLux CCD imager (PerkinElmer), with an average exposure time of 2-30 seconds (2X binning, medium/high gain).

Sequence of Luciferin 4-monooxygenase (Photinus pyralis) (P08659 whole entry, looked up): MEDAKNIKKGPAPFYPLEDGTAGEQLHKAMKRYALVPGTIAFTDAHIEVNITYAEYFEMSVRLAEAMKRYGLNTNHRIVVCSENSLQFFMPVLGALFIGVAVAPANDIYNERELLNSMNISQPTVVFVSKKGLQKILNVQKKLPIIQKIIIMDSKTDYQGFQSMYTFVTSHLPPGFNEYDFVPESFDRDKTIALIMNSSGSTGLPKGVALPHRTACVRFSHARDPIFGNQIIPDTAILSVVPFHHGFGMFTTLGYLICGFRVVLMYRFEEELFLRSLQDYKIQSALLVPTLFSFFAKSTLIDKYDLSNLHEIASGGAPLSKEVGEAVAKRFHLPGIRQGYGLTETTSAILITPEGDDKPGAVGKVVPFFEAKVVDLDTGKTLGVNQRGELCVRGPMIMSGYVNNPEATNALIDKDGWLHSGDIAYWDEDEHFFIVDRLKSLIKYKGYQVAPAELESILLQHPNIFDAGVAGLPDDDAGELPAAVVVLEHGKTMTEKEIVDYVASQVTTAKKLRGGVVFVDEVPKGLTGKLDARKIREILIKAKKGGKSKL

Potency, inactive:
COc1ccc2nc(NC(=O)c3nc(S(=O)(=O)Cc4ccc(C)cc4)ncc3Cl)sc2c1, O=C(Cc1ccccc1)Nc1ccccc1C(=O)Nc1ccc(C(=O)O)cc1, COc1ccc2nc(NC(=O)CCc3nc(-c4ccccc4F)no3)sc2c1, Cc1ccc(C(=O)Nc2ccc(C(=O)O)cc2)cc1S(=O)(=O)Nc1ccccc1, COc1cc(OC)cc(C(=O)Nc2ccccc2-c2nc3ccccc3s2)c1, O=S(=O)(c1ccc(-c2nc3ccccc3s2)cc1)N1CCCC1, O=C(Nc1ccccc1C(=O)O)c1cc(S(=O)(=O)NCc2ccccc2)ccc1Cl, O=C(Nc1ccccc1C(=O)O)c1cccc(S(=O)(=O)Nc2ccc(Br)cc2)c1, CC(C)(C)NC(=O)c1ccccc1-c1nc2ccccc2s1, COc1cc(C(=O)Nc2cc(C)c(O)c(-c3nc4ccccc4s3)c2)cc(OC)c1OC

Potency, active:
O=C(O)c1ccccc1NC(=O)c1ccccc1Nc1ccccc1 18.3 µM, CCc1noc(C)c1C(=O)Nc1nc2ccc(OC)cc2s1 13 µM, CC(C)C(=O)Nc1cccc(C(=O)Nc2ccccc2C(=O)O)c1 5.8 µM, Cc1ccc(C(=O)O/N=C(\N)c2ccccn2)c(Cl)c1 0.0146 µM, COc1ccc2nc(NC(=O)c3ccco3)sc2c1 1.03 µM, C/C(=N\NC(=O)c1ccccc1NC(=O)c1ccc(Cl)cc1)c1ccncc1 0.0116 µM, CC(C)(C)C(=O)Nc1ccc(-c2nc3ccccc3s2)cc1 0.0116 µM, COc1cccc(-c2nc3ccccc3s2)c1 1.3 µM, O=C(O)c1ccc(NC(=O)c2cccc(NC(=O)c3cccs3)c2)cc1 9.19 µM, O=C(COC(=O)c1ccccc1[N+](=O)[O-])c1ccc2c(c1)OCO2 0.0058 µM, CCOc1ccc2nc(NC(=O)c3ccccn3)sc2c1 0.517 µM, CCOc1ccc2nc(NC(=O)c3ccccc3)sc2c1 0.326 µM, Cc1ccc(C(=O)Nc2cccc(C(=O)O)c2)cc1S(=O)(=O)N1CCCCC1 0.0651 µM, Cc1ccc2nc(-c3ccc(N)cc3)sc2c1 0.0819 µM, COc1ccc(C(=O)Nc2ccccc2C(=O)N/N=C/c2ccc(O)c(OC)c2)cc1 0.0037 µM, Cc1ccccc1C(=O)Nc1cccc(C(=O)Nc2ccccc2C(=O)O)c1 32.6 µM, O=C(O)c1cccc(NC(=O)c2cccc(S(=O)(=O)N3CCc4ccccc43)c2)c1 23.1 µM, COc1ccc2nc(NC(=O)c3cnccn3)sc2c1 2.91 µM, O=C(O)c1cccc(NC(=O)c2ccc(S(=O)(=O)c3ccccc3)cc2)c1 5.8 µM, Cc1ccc2nc(-c3ccc(NC(=O)CN4CCN(C(=O)c5ccco5)CC4)cc3)sc2c1 5.8 µM, COc1ccc(-c2cccc(C(=O)Nc3cccc(C(=O)O)c3)c2)cc1 4.61 µM, Nc1ccc(-c2nc3ccc(C(=O)O)cc3s2)cc1 0.0073 µM, CCOc1ccc2nc(NC(=O)c3ccoc3C)sc2c1 0.651 µM, CC(C)CC(=O)Nc1cccc(C(=O)Nc2ccccc2C(=O)O)c1 18.3 µM, O=C(O)c1ccc(NC(=O)c2ccccc2NC(=O)c2cccc(Br)c2)cc1 14.6 µM, CCOc1ccc2nc(NC(=O)c3cccnc3)sc2c1 2.91 µM, O=C(Nc1cccc(-c2nc3ccccc3s2)c1)c1cc(-n2cnnc2)ccc1Cl 11.6 µM, O=C(Nc1ccccc1C(=O)O)c1ccc(Cl)c(S(=O)(=O)N2CCOCC2)c1 8.19 µM, COc1ccc2nc(NC(=O)c3cccc(S(=O)(=O)N4CCOCC4)c3)sc2c1 20.6 µM, Cc1c(NC(=O)C(C)(C)C)cccc1-c1nc2ccccc2s1 3.26 µM
